Test results taken from PubChem BioAssay (Tox21).
Records with an inconclusive call do not appear. Entries that show only a call come without a potency. The source holds several records for some structures; these can differ, active in one and inactive in another. Active and inactive are the calls of the source. Calls follow the shape of the full dose curve.

Assays:
[1] = biological target: Acetylcholinesterase (Homo sapiens) (UniProt P22303); assay: Acetylcholinesterase (AChE) small molecule antagonists: colormetric cell-based qHTS assay (AID 1347395); also: nearly all actives have a fitted effect of over 30% in size; also: potency is read from the fitted curve at half-maximal effect
Outline: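 In this cell-based qHTS, attached SH-SY5Y cells were treated with test chemicals for 30 min, after which acetylthiocholine hydrolysis was followed by DTNB colour development over 90 min at 37 C.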

[2] = biological target: Acetylcholinesterase (Homo sapiens) (UniProt P22303); assay: Acetylcholinesterase (AChE) small molecule antagonists: enzyme-based qHTS assay (AID 1347397); details: Potency: AChE enzyme activity inhibition; outcome: AChE enzyme activity inhibition; also: nearly all actives have a fitted effect of over 55% in size; also: potency is read from the fitted curve at half-maximal effect
Outline: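 Recombinant human AChE (50 mU/mL) preincubated with compound 30 min at room temperature; acetylthiocholine plus DTNB then added, and thiocholine formation read colorimetrically after 10 min at room temperature. DMSO served as vehicle control.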

[3] = biological target: Acetylcholinesterase (Homo sapiens) (UniProt P22303); assay: Acetylcholinesterase (AChE) small molecule antagonists: fluorescence cell-based qHTS assay (AID 1347398); details: Potency: AChE activity; outcome: AChE activity; also: nearly all actives have a fitted effect of over 50% in size; also: potency is read from the fitted curve at half-maximal effect
Outline: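 SH-SY5Y cells (2000/well), attached overnight, incubated with compound 30 min at 37 C. Acetylthiocholine plus Thiolite Green then added for 40 min at room temperature. Thiocholine fluorescence (Ex/Em 490/520 nm) reports cellular AChE activity.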

[4] = biological target: Acetylcholinesterase (Homo sapiens) (UniProt P22303); assay: Acetylcholinesterase (AChE) small molecule antagonists: enzyme-based qHTS assay with human liver microsomes (AID 1347399); details: Potency: qHTS inhibition; outcome: qHTS inhibition; also: nearly all actives have a fitted effect of over 60% in size
Outline: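 Recombinant human AChE (50 mU/mL in the enzyme mix) and human liver microsomes (0.25 mg/mL final) were preincubated with compound and NADPH (0.25 mg/mL final) for 30 min at 37 C. Acetylthiocholine/DTNB was then added; thiocholine was read colorimetrically after 10 min at room temperature.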

Sequence of Acetylcholinesterase (Homo sapiens) (P22303 whole entry, looked up): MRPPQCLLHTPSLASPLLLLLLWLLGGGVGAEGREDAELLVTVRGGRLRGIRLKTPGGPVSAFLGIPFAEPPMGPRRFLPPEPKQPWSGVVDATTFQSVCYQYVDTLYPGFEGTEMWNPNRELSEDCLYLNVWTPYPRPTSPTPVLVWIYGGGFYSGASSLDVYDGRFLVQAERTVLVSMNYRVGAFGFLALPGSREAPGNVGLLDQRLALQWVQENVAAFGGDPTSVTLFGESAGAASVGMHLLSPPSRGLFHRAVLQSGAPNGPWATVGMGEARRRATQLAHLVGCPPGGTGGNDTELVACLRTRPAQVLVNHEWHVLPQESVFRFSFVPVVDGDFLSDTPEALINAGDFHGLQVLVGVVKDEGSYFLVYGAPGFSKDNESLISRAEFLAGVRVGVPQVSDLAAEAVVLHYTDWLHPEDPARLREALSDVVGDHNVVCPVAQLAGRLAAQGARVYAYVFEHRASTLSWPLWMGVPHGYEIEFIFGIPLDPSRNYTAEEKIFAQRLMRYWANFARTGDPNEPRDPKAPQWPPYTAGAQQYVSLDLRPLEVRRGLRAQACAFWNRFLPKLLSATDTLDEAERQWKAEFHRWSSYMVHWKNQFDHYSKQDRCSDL

Structure (SMILES)	Potency [1]	Potency [2]	Potency [3]	Potency [4]
Oc1ccc(C(c2ccc(O)cc2)C(Cl)(Cl)Cl)cc1	inactive	inactive	inactive	inactive
CCN(CC)CCNC(=O)c1cc(S(C)(=O)=O)ccc1OC	inactive	inactive	inactive	inactive
C=C[C@H]1CN2CC[C@H]1C[C@@H]2[C@@H](O)c1ccnc2ccc(OC)cc12	inactive	inactive	inactive	inactive
COC(=O)CCCCCCCC(=O)OC	inactive	inactive	inactive	inactive
CC(C)c1ccc2cc(C(C)C)ccc2c1	inactive	inactive	inactive	inactive
CCCCCCCCC(=O)O	3.07 µM (active) and inactive	inactive	inactive	inactive
CC(=O)N[C@@H](Cc1ccc(O)cc1)C(=O)O	inactive	inactive	inactive	inactive
CC(=O)SC[C@@H](C)C(=O)N1CCC[C@H]1C(=O)N[C@@H](Cc1ccccc1)C(=O)O	inactive	inactive	inactive	inactive
C[C@@H]1C[C@H]2[C@@H]3CCC4=CC(=O)C=C[C@]4(C)[C@@]3(F)[C@@H](O)C[C@]2(C)[C@@]1(O)C(=O)COP(=O)(O)O	inactive	inactive	inactive	inactive
CCCCCCCCCCCCCCCO	inactive	inactive	inactive	inactive
C=C[C@@H](C)CCC=C(C)C	inactive	inactive	inactive	inactive
C=Cc1ccc(C(C)(C)C)cc1	inactive	inactive	inactive	inactive
CC(C)c1ccccc1O	inactive	inactive	inactive	inactive
CCCc1ccccc1	inactive	inactive	inactive	inactive
CCCCCCCOC(C)=O	inactive	inactive	inactive	inactive
OCC(O)CN1CCN(c2ccccc2)CC1 (stereo not given)	inactive	inactive	inactive	inactive
CCCCCCCCCCO	inactive	inactive	inactive	inactive
CC(=O)OCC(=O)[C@@]1(O)CC[C@H]2[C@@H]3CCC4=CC(=O)CC[C@]4(C)[C@H]3C(=O)C[C@@]21C	inactive	inactive	inactive	inactive
OC1OCCOC1O (stereo not given)	inactive	inactive	inactive	inactive
Oc1ccc(CCNCCCCCCNCCc2ccccc2)cc1O	7.76 µM (active)	27.5 µM (active)	13.8 µM (active)	inactive

Structure (SMILES)	Potency [1]	Potency [2]	Potency [3]	Potency [4]
CC(C)Nc1ccccc1	inactive	inactive	inactive	inactive
COc1ccc(CCN(C)CCCN2CCc3cc(OC)c(OC)cc3CC2=O)cc1OC	inactive	inactive	inactive	inactive
O=C(O)c1cc(C(=O)O)cc(C(=O)O)c1	inactive	inactive	inactive	inactive
CC1CCC(C(C)(C)S)C(=O)C1 (stereo not given)	inactive	inactive	inactive	inactive
CSc1c(Cl)c(Cl)c(Cl)c(Cl)c1Cl	inactive	inactive	inactive	inactive
CC[C@H]1OC(=O)[C@H](C)[C@@H](O[C@H]2C[C@@](C)(OC)[C@@H](O)[C@H](C)O2)[C@H](C)[C@@H](O[C@@H]2O[C@H](C)C[C@H](N(C)C)[C@H]2O)[C@](C)(O)C[C@@H](C)/C(=N\OCOCCOC)[C@H](C)[C@@H](O)[C@]1(C)O	inactive	inactive	inactive	inactive
NC(=O)Cc1cccc(C(=O)c2ccccc2)c1N	inactive	inactive	inactive	inactive
CCCc1nc2c(C)cc(-c3nc4ccccc4n3C)cc2n1Cc1ccc(-c2ccccc2C(=O)O)cc1	inactive	inactive	inactive	inactive
CCn1cc(C(=O)O)c(=O)c2cc(F)c(N3CCNC(C)C3)c(F)c21 (stereo not given)	inactive	inactive	inactive	inactive
C[Si](C)(C)O[Si](C)(C)O[Si](C)(C)C	inactive	inactive	inactive	inactive
Cc1cccc(C)c1NC(=O)c1ccc(N)cc1	inactive	inactive	inactive	inactive
OC[C@H]1O[C@@H]2O[C@H]3[C@H](O)[C@@H](O)[C@@H](O[C@H]4[C@H](O)[C@@H](O)[C@@H](O[C@H]5[C@H](O)[C@@H](O)[C@@H](O[C@H]6[C@H](O)[C@@H](O)[C@@H](O[C@H]7[C@H](O)[C@@H](O)[C@@H](O[C@H]8[C@H](O)[C@@H](O)[C@@H](O[C@H]1[C@H](O)[C@H]2O)O[C@@H]8CO)O[C@@H]7CO)O[C@@H]6CO)O[C@@H]5CO)O[C@@H]4CO)O[C@@H]3CO	inactive	inactive	inactive	inactive
COc1cc(C)cc(O)c1	inactive	inactive	inactive	inactive
COc1cc(-c2ccc(=O)[nH]n2)ccc1OC(F)F	inactive	inactive	inactive	inactive
O=C(OCCOCCOC(=O)c1ccccc1)c1ccccc1	inactive	inactive	inactive	inactive
O=C=NCCCCCCN=C=O	inactive	inactive	inactive	inactive
COc1cc(NS(=O)(=O)c2ccc(N)cc2)nc(OC)n1	inactive	inactive	inactive	inactive
O=Cc1ccc(O)c(O)c1O	inactive	inactive	inactive	inactive
CCC[Si](OC)(OC)OC	inactive	inactive	inactive	inactive
O=C1CCCCCCCCCCCC(=O)OCCO1	inactive	inactive	inactive	inactive

Structure (SMILES)	Potency [1]	Potency [2]	Potency [3]	Potency [4]
CCO[Si](CCCCl)(OCC)OCC	inactive	inactive	inactive	inactive
C/C=C/C(=O)CCCC	inactive	inactive	inactive	inactive
CC(=O)Nc1c(I)c(NC(C)=O)c(I)c(C(=O)O)c1I	inactive	inactive	inactive	inactive
COC(=O)[C@H]1[C@H]2C[C@@H]3c4[nH]c5cc(OC)ccc5c4CCN3C[C@H]2C[C@@H](OC(=O)c2cc(OC)c(OC)c(OC)c2)[C@@H]1OC	inactive	inactive	inactive	inactive
CC(=O)CC(C)=O	inactive	inactive	inactive	inactive
CC(C)CCOC(=O)/C=C/c1ccccc1	inactive	inactive	inactive	inactive
CC(CCO)CCc1ccccc1 (stereo not given)	inactive	inactive	inactive	inactive
Cc1ncc(CO)c(C=O)c1O	inactive	inactive	inactive	inactive
NNC(=O)OCc1ccccc1	inactive	inactive	inactive	inactive
CC(C)CC(=O)CC(C)CC(C)C (stereo not given)	inactive	inactive	inactive	inactive
CC1(C)[C@H]2CC[C@]1(C)C(=O)C2	inactive	inactive	inactive	inactive
Cc1sccc1Br	inactive	inactive	inactive	inactive
COCCOC(=O)CC#N	inactive	inactive	inactive	inactive
NC(=O)Cc1cccc2ccccc12	inactive	inactive	inactive	inactive
CCc1ccc(Br)cc1	inactive	inactive	inactive	inactive
C[C@@H](O)[C@H]1C(=O)N2C(C(=O)O)=C(S[C@@H]3CN[C@H](C(=O)N(C)C)C3)[C@H](C)[C@H]12	inactive	inactive	inactive	inactive
CN1CCC(OC(c2ccccc2)c2ccccc2)CC1	inactive	inactive	inactive	inactive
CCCOc1ccccc1-c1nc2n[nH]nc2c(=O)[nH]1	inactive	inactive	inactive	inactive
COc1cc(/C=C/C(N)=O)cc(OC)c1OC	inactive	inactive	inactive	inactive
C[C@]12C[C@H](O)[C@H]3[C@@H](CCC4=CC(=O)CC[C@@]43C)[C@@H]1CC[C@@H]2C(=O)CO	inactive	inactive	inactive	inactive
